Test results: the supplement of paper PMC12632987
Over roughly 2,300 sequences, “median log2 fold change of GCK-ALFA target abundance (FLAG IP / Myc IP barcode read proportion)” has its median near 0.095; the lowest 2% begin near -0.47. The list comes from a sample in which the lowest values are over-represented; it also holds similar and randomly drawn sequences.

B1: LC3A_28_830 (protein)
chain: SKIEERIAKFKAEAEAAKASQEPATLTITVTSEDTVEEAKKIAEAMKEEAEKLKDVPDIGIVIDTDGKIDPEVLKILTDTADEIEEKYPNVTVIIALPEE
B2: LC3A_23_622 (protein)
chain: MYKVTVEADTIATPEEAEKYIKLVKEKVEEIKEKYKDKIEEVKLEIEREELPDGTVYLHITVTIIVKDDEELAQKLKNELVDFFDKNIPNGVISYEIEKL
B3: LC3A_free_46_2410 (protein)
chain: YVAEIDVDALAETKEKAEEFAKKIEEAAKEIAKEYGIEVEIEVKISKDEDGTYFVEIEITLEAETKETLEKAVNELIDKIEEIAEELGVSIIISYEISEA
B4: LC3A_28_1055 (protein)
chain: SAVEEQIKKALEEAKELAAKGEEALIEIEIEEDDTEEDVEKKLKTIEEIAEINKDLPSTSIIVNVNNKNKEEVTKKFADLGDELEKKYPNVTVIIALSEE
B5: LC3A_28_1327 (protein)
chain: SELEEQLEKQRKEALELAEKGEDVLIEVTITPETTLEEAEELMEKLRELVKEVAPKVKVSIVVDVEGGVSQEVIDAIAEKADEIEKEYPNATVIIALDED
B6: LC3A_free_39_2199 (protein)
chain: SEEEEEEAEEEILELAEEEGEEALEAAEELLEELEGNLELVEAVLEQVKRAKEEGADVLELLKRLLELVRKLQEEGKSEEEIIEAIEEEADVIINLIPID
B7: LC3A_28_1010 (protein)
chain: MSVVEETKKEAEKALEEAKKGNDAYLEIKITKDTTLEEVKEIGKIIEETAKKISEIENVKLYIVVDDDSNEEKHNIILDKLDEIEKKYPNVSSIVAYTDE
B8: LC3A_3_1354 (protein)
chain: SEELIEEQIERLREAGFSEEVLEAARAAFEGLAAQGHEEGIELLTEALLKHKDAPEEKKLRVLNNLLAEVQANPNLTQEEVEELVKLADLDLAIEELDEE
B9: LC3A_132_313 (protein)
chain: SEKKYEEIKKKLEELLKEAEKNINDKEKVEELLKEIRKLLEEAEKELSPEQVKELYDFVADRLYKLSLKADEAGKEDVSLLLDAAAIEAASKALKAEKKI
B10: LC3A_28_1162 (protein)
chain: SAIEESIKAAFEELEKAIKEGKNGVITLKVPGDATEEDIERLIKALEEIAKKAEEHGINGILIDVDGGVKQEHIDRLAKAAEEIEKKYPKVTIIIALSDE
B11: LC3A_free_46_2347 (protein)
chain: YKAEIDIDLLAEDEETLKKAVEEIVEAAKKIAKKYNLKVNIEVEIEKLEDGSYYARIKITLEGETKEDVEAAVNELIDEIDKIAKKYNVAAIISYEIIKT
B12: LC3A_free_46_2352 (protein)
chain: VEAKIEIDLLADDKEKLEKAVEEIIKKIKEIAKKYGLEVEINYEISKLEDGSYYAKIEITLKGEDLEDVKKAVNELINEIEEIAEKYGVSAVISYEIEDV
B13: LC3A_free_0_2121 (protein)
chain: KKTVVELVVILDEKTSEEKAKEAYEELKEKAEELAEENGWEVEVKLDKVDGRHIITVTLTSDEPDIDKGLELERKLSEIAEEIAKKLGLDATIYSSVYLE
B14: LC3A_free_8_2531 (protein)
chain: NVQEMVDLALKELDKLEKIAVEKAKELGLSRTDILELELVIGSAKIDIIEASDKSVEEIYKLFKEELKEILEEAKKYGEELYKEVEKKAKEALKKMEEAK
B15: LC3A_28_1140 (protein)
chain: SALVEAAKAQIEADAEADKDEPEVLLRVTITSEMTVEQAREIMDHVEEVVEKLKDKEKIYIVVDATEPISQEVLDEIVERLEEIEKKYPNVSSIIALPED
B16: LC3A_28_1037 (protein)
chain: DELRRRAEEAVKEAEEQAKKGEEAVVTIKVGKLPTEEAKRIVREALERLIKISKKYGNVKISVVIDVDGDQELVDAIIDVAEEAEKKNPNLTVIIALSEE
B17: LC3A_23_605 (protein)
chain: MYKVEVIVDFIDKPEEAEKKVEELLKKVEELLKKHKDIVKDYEIKVTREALPDGTTYVEVEITIIIDGTKEEAEEIRNELESIASETLPNGVISSEVEEL
B18: LC3A_59_2035 (protein)
chain: SAEAEAAAARVRERGPSVDVVAEVFREVLEKNGLDPELARDLVAALVAVLVEAGLITAEEGAAIRAEADAAIDRLTDVDELVSELRVIILDALLKKNELE
B19: LC3A_141_361 (protein)
chain: ATKKETFTLTAKTEEEAIEVAEKIKEKIREFMEKTGAKEVKVTVTITAYNKKTGEVKTETIVETVTPENLDLFEEGLLIELLSYFEKGADEVKVTVTIES
B20: LC3A_45_1977 (protein)
chain: MAEATLDVLVPRELAEAALEALKRGAERLLEERGPGVEVDLEALEESYRATRDEEEVLLTVRIRAPTRQEALDLADELVEELERELGRPVAAAISVEELP
B21: LC3A_59_2019 (protein)
chain: MEEIEEYREKLREAIDNIDEFVEIVREGLEKFKDDKEKVEALLEEVMEVIVEELGADPEEAEKVLKRMKEIFKTEKDKEKAIELVVDEIRDLLLLTPIEE
B22: LC3A_3_1859 (protein)
chain: MEEIKKEIIELLKSLGRSEEVIEAAERLANLLIERGYKEALETLLEELKKLKDVSDEILLAMFEDLIEALETEDLSEEELIERIEEEARIALNDQEIEEL
B23: LC3A_17_549 (protein)
chain: MEEIKKELEKLLKELEALVKELEKYDPEAAKKLKKKLKEAKKLLEEGKLKEAAETLAEAARELANKLDELEPKHGNEASVLAMEASGLELEAIGLLLKLE
B24: LC3A_3_1857 (protein)
chain: MEEIKKEILELLKKLGRSEETIKAAEELADALIKRGYKKALEKLLEELKKLKNASDELLLDMFKELLAALENEKLNEEELIKKIEEEAKIVKNEQEIIEL
B25: LC3A_147_450 (protein)
chain: VLYEITVDILFKNDPELAEEVEEEIKEIAEKYGGEVEVEREVEQETPTTTLYFVRVTIKFEDEEKALEAEQEISELLDETAKKHPEKFVGAMISIEKIEE
B26: LC3A_28_755 (protein)
chain: ADIEGTIKEAIERAKKAKEEGKEEVIEITVPAGATQADIDKVIEGMEEIAEINKDMKRTTILVNVEAGVAQENLDKLIDAGEEIEEKYPNVTVIFALDEE
B27: LC3A_28_1202 (protein)
chain: SATKAAADAALAEAKALLAAGEEGVVELVVEGKITEEETQYVIDKLEEIAELAAKSGKISIVLDISGEVPEEHQQKLIDKADELEKKYPNVNIIVALEER
B28: LC3A_3_1805 (protein)
chain: ADERIEALLEELRAAGASEETIAAAREVLTLLRERGYLEALETLIEGLRELLDAPDELRLDLLEDVLEYLETNDASEEEVTEFIKEEIRLARSESEIEEL
B29: LC3A_28_1235 (protein)
chain: NAVEKQIEAAKAEVEAAVAAGEEALVELTVTKETTEEDVEKIIKAMEEIAALAATLPALTIIIDVERGVKQEHIDKLADAADAIEAKYPNVTVIIALEEE

Biological target: MAP1LC3A, Q9H492
Experiment: median log2 fold change of GCK-ALFA target abundance (FLAG IP / Myc IP barcode read proportion) (log2 ratio); each designed protein is fused to an ALFA-tag nanobody in HEK293 cells to bring the named protein to FLAG-tagged glucokinase (GCK); Myc marks an untargeted standard; higher = target protein stabilised (more abundant)
Settings: target protein: 3xFLAG-MCP-GCK-ALFA reporter; HEK293 landing pad (RPLP)
Procedure: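 LABEL-seq trans screen in HEK293 landing-pad cells. Each de novo designed 100-aa effector handle, binding the indicated effector (E3 ligase, DUB or autophagy protein), is fused to a constant NbALFA target handle and induced with 2 ug/mL doxycycline. A FLAG-MCP-GCK-ALFA target and a Myc-MCP standard reporter were transfected, and after 48 h circRNA barcodes were recovered by anti-FLAG and anti-Myc IP and sequenced. The value is the median across barcodes (at least 3 per design) of log2(FLAG/Myc read-proportion ratio), with the two transfection replicates pooled. Negative values mean degradation and positive values mean stabilisation of the target.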

Row | Binder | median log2 fold change
1 | B1 | 0.132
2 | B2 | -0.561
3 | B3 | 0.0318
4 | B4 | 0.0494
5 | B5 | -0.563
6 | B6 | 0.103
7 | B7 | -0.515
8 | B8 | 0.184
9 | B9 | -0.171
10 | B10 | -0.0306
11 | B11 | -0.556
12 | B12 | 0.204
13 | B13 | 0.00278
14 | B14 | -0.0124
15 | B15 | -0.0164
16 | B16 | -0.36
17 | B17 | -0.868
18 | B18 | 0.256
19 | B19 | -0.0634
20 | B20 | 0.107
21 | B21 | -0.514
22 | B22 | 0.169
23 | B23 | 0.207
24 | B24 | 0.117
25 | B25 | -0.716
26 | B26 | -0.196
27 | B27 | -0.206
28 | B28 | -0.0069
29 | B29 | 0.0727
